In PubChem BioAssay (NCATS) one finds Potency data, which are given here for 31 molecules.

Molecules are shown by their SMILES. Inconclusive results are not listed. The source made the active and inactive calls. The call rests on the fitted dose curve; in most records, active means well fitted cell-killing curve with a large enough effect; inconclusive means small, poorly fitted or top-dose-only effect, or effect the other way; inactive means flat fitted curve, though single readings scatter.

Holding throughout (experiment): Primary qHTS to identify gynecologic anti-cancer compounds using libraries of approved drugs and bioactive compounds (AID 1345084); further: nearly all actives have a fitted effect of over 55% in size
Background: qHTS replaces the single test concentration by a dilution series.

One test deals with CASKI. Particulars: Gynecologic cancer cell panel viability, ATPlite luminescence, 48 h; series mostly up to 57.5 µM. In outline:
(§1)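 ATP-based viability (ATPlite), 1,000 cells/well, 16 h pre-incubation, 48 h compound at 37 C, 5% CO2, 15 min RT before read.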

For the next test, the system named is Es-2. The following applies: Gynecologic cancer cell panel viability, ATPlite luminescence, 48 h; series mostly up to 57.5 µM. The gist of the method: as §1
For orientation: ATP-based viability assays read luminescence as a measure of living cells.

The subject of a further test is HeLa. The following applies: Gynecologic cancer cell panel viability, ATPlite luminescence, 48 h; series mostly up to 57.5 µM. The gist of the method:
as §1

The subject of the next test is Hek293T. Particulars: Gynecologic cancer cell panel viability, ATPlite luminescence, 48 h, control line for the selectivity index; series mostly up to 57.5 µM. In outline:
as §1

Another test concerns OV90. The following applies: Gynecologic cancer cell panel viability, ATPlite luminescence, 48 h; series mostly up to 57.5 µM. In outline: as §1
The subject of a further test is PA-1. The following applies: Gynecologic cancer cell panel viability, ATPlite luminescence, 48 h; series mostly up to 57.5 µM. The gist of the method: as §1
The next test deals with Tov112D. Particulars: Gynecologic cancer cell panel viability, ATPlite luminescence, 48 h; series mostly up to 57.5 µM. In outline:
as §1

A further test concerns JEG-3. Particulars: Gynecologic cancer cell panel viability, ATPlite luminescence, 48 h; series mostly up to 57.5 µM. In outline: as §1
In the next test the test system is Tov-21-G. The following applies: Gynecologic cancer cell panel viability, ATPlite luminescence, 48 h; series mostly up to 57.5 µM. The gist of the method: as §1
In a further test the test system is SKOV3. Particulars: Gynecologic cancer cell panel viability, ATPlite luminescence, 48 h; series mostly up to 57.5 µM. The gist of the method: as §1
Potency means the concentration at half of the fitted maximal effect.

In the case of `Nc1ccc2cc3ccc(N)cc3nc2c1`, the Potency with CASKI is 11.2 µM (active); with Es-2, 8.91 µM (active); in the test with HeLa it was 17.8 µM (active); with Hek293T it was 6.31 µM (active); in the test with OV90, 28.2 µM (active); in the test with PA-1 it was 7.94 µM (active). The Potency in the test on Tov112D was 28.2 µM (active).
In the case of `C=CCNc1nc(NCC=C)nc(N2CCN(C(c3ccc(F)cc3)c3ccc(F)cc3)CC2)n1`, the Potency result in the test on CASKI, in the test with Es-2, in the test on HeLa, with JEG-3, in the test on PA-1 and with Tov-21-G was “inactive” in each case. In addition, the Potency entry in the test on Tov112D was “inactive”.
Consider `CCCCCC(=O)O[C@]1(C(C)=O)CC[C@H]2[C@@H]3CCC4=CC(=O)CC[C@]4(C)[C@H]3CC[C@@]21C`, for which the Potency result with CASKI, with Es-2, with JEG-3, with PA-1, in the test on Tov-21-G and with Tov112D was “inactive” in each case.
As to `CC(C)C(C)(C)C(C)(C)C(C)(C)S`, the Potency result in the test on CASKI, with Es-2, in the test with HeLa, in the test with Hek293T, with OV90 and in the test with Tov-21-G was “inactive” throughout. In the test on Tov112D, the Potency result is “inactive”.
On to `CN1C(=O)c2ccccc2C1=O`, for which the Potency result in the test on CASKI, in the test with Es-2, in the test with HeLa, in the test on Hek293T, in the test on OV90 and in the test with PA-1 was “inactive” each time. The Potency entry in the test with Tov-21-G and in the test with Tov112D was “inactive” each time.
As for `CCCC(=O)O[C@]1(C(=O)CCl)[C@@H](C)C[C@H]2[C@@H]3CCC4=CC(=O)C=C[C@]4(C)[C@@]3(F)C(=O)C[C@@]21C`, the Potency result in the test on CASKI, in the test on Es-2, with HeLa, with JEG-3, in the test on OV90 and with PA-1 was “inactive” each time. The Potency entry in the test with Tov-21-G and with Tov112D was “inactive” in each case.
As to `COc1ccc([C@@H]2Sc3ccccc3NC(=O)[C@@H]2O)cc1`, the Potency result with CASKI, in the test with Es-2, in the test with HeLa, with JEG-3 and in the test with OV90 was “inactive” each time.
As to `Nc1nc2ccccc2n1Cc1ccc(F)cc1`, the Potency result with CASKI, with Es-2, in the test on HeLa, with JEG-3, with OV90 and in the test with PA-1 was “inactive” each time. Moreover, the Potency result with SKOV3, in the test with Tov-21-G and in the test on Tov112D was “inactive” each time.
As for `CC(C)(C)c1ccc(C(=O)CCCCl)cc1`, the Potency result in the test on CASKI, in the test on Es-2, in the test on Hek293T, with JEG-3, in the test with OV90 and with PA-1 was “inactive” in each case. The Potency result with SKOV3, in the test with Tov-21-G and in the test on Tov112D was “inactive” each time.
As to `O=C1CCCc2c(O)cccc21`, the Potency entry in the test on CASKI, in the test with Es-2, with Hek293T, in the test with JEG-3, with PA-1 and in the test on Tov-21-G was “inactive” each time. Further, the Potency entry in the test with Tov112D was “inactive”.
As for `CC(CC1c2ccccc2CCc2ccccc21)CN(C)C` (stereo not given), the Potency result in the test on CASKI, in the test on Es-2, with HeLa, in the test on JEG-3, in the test on PA-1 and in the test on Tov-21-G was “inactive” each time. The Potency result in the test with Tov112D was “inactive”. In addition, the Potency with OV90 is 17.8 µM (active).
Take `CNC[C@H](O)[C@@H](O)[C@H](O)[C@H](O)CO`: the Potency result in the test with CASKI, in the test on Es-2, with HeLa, in the test on JEG-3, in the test with OV90 and with PA-1 was “inactive” each time. Also, the Potency result with SKOV3, in the test on Tov-21-G and in the test on Tov112D was “inactive” throughout.
Take `O=C1Cc2cc(Cl)ccc2N1`: the Potency result in the test on CASKI, in the test with Es-2, in the test with Hek293T, with JEG-3, with OV90 and in the test on PA-1 was “inactive” each time. The Potency result in the test on SKOV3, in the test on Tov-21-G and with Tov112D was “inactive” throughout.
With `CCCCCCCCCCCC[N+](C)(C)Cc1ccccc1`, the Potency with CASKI was 2.24 µM (active); in the test with Es-2 it was 7.94 µM (active); in the test with HeLa, 10 µM (active); with Hek293T, 15.8 µM (active); in the test with OV90, 14.1 µM (active); in the test with PA-1 it was 8.91 µM (active). The Potency with SKOV3 was 3.16 µM (active); in the test on Tov-21-G, 7.94 µM (active); with Tov112D it was 25.1 µM (active).
Take `Nc1ccc2c(c1)CN1C(=O)c3ccccc3C1=N2`: the Potency in the test with CASKI is 6.31 µM (active); with Es-2, 10 µM (active); with JEG-3, 11.2 µM (active); in the test on SKOV3, 7.94 µM (active); in the test on Tov-21-G, 10 µM (active).
Take `CN1CC[C@H](c2c(O)cc(O)c3c(=O)cc(-c4ccccc4Cl)oc23)[C@H](O)C1`: the Potency was 0.708 µM (active) with CASKI; 0.708 µM (active) in the test with Es-2; 0.794 µM (active) in the test on HeLa; 0.447 µM (active) in the test with PA-1; 1.12 µM (active) in the test on Tov112D. Besides, the Potency result in the test on JEG-3 was “inactive”.
Turning to `COC(=O)[C@H]1[C@H]2C[C@@H]3c4[nH]c5cc(OC)ccc5c4CCN3C[C@H]2C[C@@H](OC(=O)/C=C/c2ccc(O)c(OC)c2)[C@@H]1OC`, the Potency entry in the test with CASKI, with Es-2, with HeLa, in the test on Hek293T, in the test with PA-1 and with Tov112D was “inactive” throughout. Moreover, the Potency is 31.6 µM (active) with OV90 and 35.5 µM (active) in the test on SKOV3.
Consider `CC(C)=CCNc1ncnc2c1ncn2[C@@H]1O[C@H](CO)[C@@H](O)[C@H]1O`, for which the Potency is 12.6 µM (active) with CASKI; 25.1 µM (active) in the test with Es-2; 14.1 µM (active) in the test on HeLa; 17.8 µM (active) with OV90; 7.94 µM (active) in the test on PA-1; 11.2 µM (active) in the test with SKOV3. The Potency in the test with Tov-21-G was 10 µM (active); in the test with Tov112D, 7.08 µM (active).
Regarding `CCCCCOc1ccccc1/C(=C\SC)n1ccnc1`, the Potency entry with CASKI, in the test with Es-2, in the test on Hek293T, in the test with JEG-3, in the test on OV90 and in the test on Tov-21-G was “inactive” throughout. Moreover, in the test on Tov112D, the Potency entry was “inactive”.
In the case of `CCCCCCCCCCCCCCCC[n+]1ccccc1`, the Potency in the test on CASKI is 7.94 µM (active); with Es-2 it was 17.8 µM (active); in the test on Hek293T, 8.91 µM (active); with OV90, 31.6 µM (active); in the test on Tov-21-G it was 31.6 µM (active).
As for `CC(C)OC(=O)c1cc2c(OCC(O)CNC(C)(C)C)cccc2[nH]1` (stereo not given), the Potency entry in the test on CASKI, in the test on Es-2, in the test on JEG-3, in the test on PA-1, with Tov-21-G and in the test with Tov112D was “inactive” in each case.
Turning to `CCC(=O)O[C@H]1[C@H](O[C@@H]2[C@@H](C)[C@H](O[C@H]3C[C@@](C)(OC)[C@@H](O)[C@H](C)O3)[C@@H](C)C(=O)O[C@H](CC)[C@@](C)(O)[C@H](O)[C@@H](C)C(=O)[C@H](C)C[C@@]2(C)O)O[C@H](C)C[C@@H]1N(C)C`, the Potency entry in the test on CASKI, with Es-2, with HeLa, in the test with JEG-3, in the test with OV90 and in the test with PA-1 was “inactive” in each case. For the same molecule, the Potency result in the test with SKOV3, with Tov-21-G and in the test on Tov112D was “inactive” throughout.
For `CN(C)CCCOC1(Cc2ccccc2)CCCCCC1`, the Potency result with CASKI, with Es-2, with HeLa, with Hek293T, with JEG-3 and in the test on PA-1 was “inactive” throughout. In addition, the Potency result in the test with Tov-21-G and with Tov112D was “inactive” each time.
With `CCCCC/C=C\C/C=C\CCCCCCCC(=O)NC(C)c1ccccc1` (stereo not given), the Potency result with CASKI, in the test with Es-2, in the test on HeLa, in the test on Hek293T, with JEG-3 and with PA-1 was “inactive” in each case. For the same molecule, the Potency result in the test with Tov-21-G and with Tov112D was “inactive” in each case.
For `CC[N+]1(CC)CCC(=C(c2ccccc2)c2ccccc2)C1C` (stereo not given), the Potency result with CASKI, in the test with Es-2, in the test on HeLa, in the test on Hek293T, with OV90 and in the test with Tov-21-G was “inactive” in each case. Besides, in the test with Tov112D, the Potency entry is “inactive”.
Consider `C[C@@H](C1=C(CCN(C)C)Cc2ccccc21)c1ccccn1`, for which the Potency entry in the test on CASKI, in the test with Es-2, in the test with HeLa, with JEG-3, in the test on PA-1 and in the test with SKOV3 was “inactive” throughout. The Potency result in the test with Tov-21-G and in the test on Tov112D was “inactive” in each case.
`Nc1ccc(O)cc1`: the Potency entry in the test with CASKI, in the test on Es-2, in the test with Hek293T, in the test on JEG-3, in the test on OV90 and with PA-1 was “inactive” in each case. The Potency result with SKOV3, in the test with Tov-21-G and with Tov112D was “inactive” in each case.
`CN1CCC(Nc2ncc3ncnc(Nc4ccc(F)c(Cl)c4)c3n2)CC1`: the Potency result with CASKI, with Es-2, in the test on HeLa, in the test with Tov-21-G and in the test on Tov112D was “inactive” each time.
As to `C[C@H](N)C(=O)N[C@@H](C)C(=O)NC1[C@H]2CN(c3nc4c(cc3F)c(=O)c(C(=O)O)cn4-c3ccc(F)cc3F)C[C@@H]12` (stereo not given in full), the Potency entry in the test on CASKI, in the test with Es-2, in the test with HeLa, with JEG-3, with OV90 and in the test with SKOV3 was “inactive” throughout. Moreover, the Potency entry in the test with Tov-21-G and in the test with Tov112D was “inactive” each time.
For the molecule `C[C@@H](O[C@H]1OCCN(Cc2n[nH]c(=O)[nH]2)[C@H]1c1ccc(F)cc1)c1cc(C(F)(F)F)cc(C(F)(F)F)c1`, the Potency entry in the test with CASKI, in the test with Es-2, with Hek293T, in the test on JEG-3, in the test on OV90 and in the test on PA-1 was “inactive” throughout. The Potency entry with Tov-21-G is “inactive”.
`CC(C)(C)C1CCC(CC2=C(O)c3ccccc3C(=O)C2=O)CC1` (stereo not given): the Potency result in the test with CASKI, in the test with Es-2, in the test on HeLa, in the test on Hek293T, in the test on JEG-3 and in the test with PA-1 was “inactive” each time. The Potency entry with Tov-21-G and in the test with Tov112D was “inactive” each time.
